Source: PubChem BioAssay
Compounds with a hit are over-represented: about 21% of the library has one in this group of screens.
Shiga toxin inh = blocks Shiga toxin action in Vero cells. 9.2% of 290,000 active. inhibition, % at 38.7 µM. Vero cells, Shiga toxin protein synthesis inhibition reporter; in the data active = inhibition mostly above about 28%, no sharp cut-off; inactive = mostly below about 43%
Pf growth 48h = P. falciparum growth inhibition at 48 hours (one generation); P. falciparum luciferase growth in erythrocytes, 48 h; Potency, µM (doses to about 28.7 µM), most hits filed as inhibitors; 5.9% of 310,000 active
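A one-generation exposure of luciferase-tagged malaria parasites in RPMI 1640/Albumax erythrocyte culture, 37 C and 5% CO2. Inhibition is inferred from decreased luminescence after adding detection reagent.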
Pf growth 96h = inhibits malaria parasite growth, 96 h; P. falciparum luciferase reporter growth, 96 h; Potency, µM (highest dose often 28.7 µM), most hits filed as inhibitors; 6.9% of 320,000 active; AID 504834
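Infected RBCs, 2% Hct / 0.05% parasitemia final; luciferase-reporter P. falciparum; cpd 96 h, 37 C, 5% CO2; luciferase detection reagent; luminescence.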
Cycloheximide cs = affects cycloheximide protein synthesis inhibition readout, counter-screen; max response, %; 12% of 300,000 active; cell reporter, cycloheximide protein synthesis inhibition counterscreen; in the data active = max response mostly above about 13%, no sharp cut-off; inactive = mostly below about 14%; also: read at 38.3 µM for the half of the compounds with a filed dose
A number is an active result; – = inactive; ? = inconclusive; · = no result given. Unless noted, calls follow the shape of the dose curve; as a rule, active = well fitted inhibition curve with a large enough effect; inconclusive = small, poorly fitted or top-dose-only effect, or another doubt; inactive = no such curve, though single readings can be large or run the other way.

SMILES	Shiga toxin inh	Pf growth 48h	Pf growth 96h	Cycloheximide cs
CCCc1ccc2oc(C(=O)N(Cc3nccn3C)C(C)C)c(C)c2c1	34.5	?	–	21.5
c1ccc2oc(-c3ccc4nc[nH]c4c3)nc2c1	74.8	–	–	39.5
O=C(Nc1cccc(NC(=O)c2ccco2)c1)c1ccccc1	–	–	–	–
c1ccc(C2CCC(N3CCN(c4ccccc4)CC3)CC2)cc1 (stereo unspecified)	–	–	–	–
COc1ccc(Oc2nc(C)cc(C)c2S(C)(=O)=O)cc1	–	–	–	–
CCOC(=O)/C=C/C(=O)Nc1cccc([N+](=O)[O-])c1	–	–	–	38
Cn1cc(C(=O)O)c(-c2ccc3c(c2)OCCCO3)n1	–	–	–	–
COc1ccccc1OCc1ccc(C(=O)NC(C)(C)C)o1	–	–	–	12
CCOc1ccc(NC(=O)CN(C)C(=O)c2cc(C)nc3ccccc23)cc1OCC	·	15µM	?	·
O=C(CCC(=O)N1CCCc2ccccc21)N1CCN(S(=O)(=O)c2ccccc2)CC1	–	?	–	–
CC(C)c1ccc(N(CC(=O)NCCSC(C)(C)C)S(C)(=O)=O)cc1	–	·	–	31
CC1CN(C(=O)CSc2nnc(-c3ccccc3)o2)CC(C)O1 (stereo unspecified)	–	–	–	–
COc1ccccc1OCC(=O)N1CCN(c2ccccc2OC)CC1	–	–	·	–
O=c1ccc2cc3ccoc3cc2o1	–	–	–	–
CC(C)OC(=O)C1C(=O)CC(C)(O)C(C(=O)OC(C)C)C1c1cccc(O)c1 (stereo unspecified)	–	–	4.15µM	–
CN1C(=O)CC(C(=O)Nc2ccc(F)cc2)SC1=Nc1ccc2c(c1)OCO2 (stereo unspecified)	–	?	–	–
N#CC1=C2N=C(N)c3ccccc3N2C2=C(C(=O)CCC2)C1c1ccc(Cl)cc1 (stereo unspecified)	–	?	–	–
COc1ccc(Nc2ccccc2N)cc1	44	?	?	–
CN(C)S(=O)(=O)N1CCc2ccccc21	–	–	·	–
CCN(C(=O)c1ccc2c(=O)n3c(nc2c1)CCCCC3)c1ccccc1C	–	–	?	–
Cc1ccc(-c2nn(-c3ccccc3)cc2C(=O)Nc2ccc(C)c(S(=O)(=O)N3CCOCC3)c2)cc1	–	10µM	?	–
CCOc1ccc(CCNC(=O)Nc2cccc(OC)c2)cc1OCC	–	?	–	–
CCOC(=O)CSc1ccc(C(=O)Nc2ccc(OC)cc2)cn1	–	–	–	–
NCCCC[C@H](N)C(=O)N[C@@H](CCCN=C(N)N)C(=O)N1CCC[C@H]1C(=O)N1CCC[C@H]1C(=O)NCC(=O)N[C@@H](Cc1ccccc1)C(=O)N[C@@H](CO)C(=O)N1CCC[C@H]1C(=O)N[C@@H](Cc1ccccc1)C(=O)O	–	·	·	–
CCCNC(=O)C1CN(C(=O)c2nn(Cc3ccccc3)c(=O)c3ccccc23)c2ccccc2O1 (stereo unspecified)	·	10µM	12µM	·
SMILES	Shiga toxin inh	Pf growth 48h	Pf growth 96h	Cycloheximide cs
CCCCc1ccc(NC(=S)Nc2cccnc2)cc1	–	–	–	–
CC(C)Oc1ccc(C(=O)OCC(=O)N2CCCc3ccccc32)cc1	·	–	–	·
Cc1nc(Nc2ccc(Cl)cc2Cl)sc1C(=O)Nc1ccccc1	–	?	12µM	–
CN(C)CCNC(=O)/C=C/c1cn(-c2ccccc2)nc1-c1cc2ccccc2oc1=O	–	–	8.3µM	–
O=C(Nc1cccnc1Cl)c1ccc2c(Cl)c3c(nc2c1)CCC3	–	–	–	22.7
Cc1ccc(NCc2nnc(SCC(=O)N3CCc4ccccc43)n2C)cc1	–	–	4.7µM	–
CC(=O)Oc1ccc(C(=O)Nc2ccc(C3(C#N)CCCC3)cc2)cc1	–	–	?	12
COc1ccccc1C1CC(c2ccc(Br)cc2)=NN1C(=O)c1cccnc1 (stereo unspecified)	–	4.1µM	1.9µM	–
O=C(CCS(=O)(=O)c1ccccc1)Nc1ccccn1	–	–	–	–
O=C(c1cnn2c(C(F)(F)F)cc(-c3ccccc3)nc12)N1CCC2(CC1)OCCO2	–	·	15µM	–
Cc1csc(NC(=O)C2=NN(c3ccccc3)C(=O)CC2)n1	–	–	?	–
Cc1ccc(O)c(C(=O)CC(=O)c2ccccc2Cl)c1	81.3	14.7µM	–	37.7
CCOc1ccc(C(=O)OCC(=O)N(Cc2ccccc2)Cc2ccccc2)cc1OC	·	11.7µM	?	·
CCC(C)(C)C1CCc2[nH]nc(C(=O)O)c2C1 (stereo unspecified)	·	–	–	·
Nc1nc(SCC(=O)NCc2ccccc2)n[nH]1	–	–	–	–
CN1CCN(c2ccc([N+](=O)[O-])cc2C(=O)N2CCCCC2)CC1	–	–	11.7µM	–
